Read-out in assay [1]: Macrophage Inflammatory Protein-1 Alpha (MIP1a), CCL3 (gene 6348)
Kind of assay: BSK_IMphg_MIP1a: BioMAP Diversity Plus: IMphg Assay for Macrophage Inflammatory Protein-1 Alpha (MIP1a) Biomarker Activity (AID 2284255). As to conditions: primary human endothelial cells with macrophages. Summed up: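 Co-culture of human venular endothelial cells and macrophages exposed to compounds for 24 h; MIP-1a measured by ELISA relative to DMSO. Cytotoxicity assessed in parallel cultures by sulforhodamine B total-protein staining at 560 nm.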

Read-out in a further assay: CD69, CD69 (gene 969)
Kind of assay: BSK_IMphg_CD69: BioMAP Diversity Plus: IMphg Assay for CD69 Biomarker Activity (AID 2284257). The conditions noted are these: primary human endothelial cells with macrophages. An outline of the steps:
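Human venular endothelial cells co-cultured with macrophages; CD69 quantified by ELISA 24 h after compound addition. Activity fitted in the positive direction relative to DMSO baseline; cytotoxicity tracked in parallel cultures via SRB total-protein staining.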

Read-out in assay [2]: Eotaxin 3, CCL26 (gene 10344)
In words: BSK_BF4T_Eotaxin3: BioMAP Diversity Plus: BF4T Assay for Eotaxin 3 Biomarker Activity (AID 2284258). The conditions noted are these: primary human bronchial epithelial cells with fibroblasts. An outline of the steps: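 Co-culture of human bronchial epithelial cells and dermal fibroblasts, exposed to chemicals for 24 h versus DMSO. Eotaxin-3 quantified by ELISA; cytotoxicity checked in parallel cultures by sulforhodamine B total-protein staining.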

Read-out in assay [3]: Monocyte Chemoattractant Protein-1 (MCP1), CCL2 (gene 6347)
Kind of assay: BSK_BF4T_MCP1: BioMAP Diversity Plus: BF4T Assay for Monocyte Chemoattractant Protein-1 (MCP1) Biomarker Activity (AID 2284259). The conditions noted are these: primary human bronchial epithelial cells with fibroblasts. An outline of the steps: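 Co-culture of bronchial epithelial cells and dermal fibroblasts dosed with chemical; MCP-1 measured by ELISA 24 h later. Activity fitted in positive direction versus DMSO; cytotoxicity checked by SRB staining in parallel cultures.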

Read-out in assay [4]: Intercellular Adhesion Molecule 1 (ICAM1), ICAM1 (gene 3383)
In words: BSK_BF4T_ICAM1: BioMAP Diversity Plus: BF4T Assay for Intercellular Adhesion Molecule 1 (ICAM1) Biomarker Activity (AID 2284260). As to conditions: primary human bronchial epithelial cells with fibroblasts. An outline of the steps:
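Co-culture of human bronchial epithelial cells and dermal fibroblasts exposed 24 h to chemical; cell-surface ICAM-1 quantified by ELISA. Parallel SRB total-protein staining assessed cytotoxicity; activity fitted relative to DMSO.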

Read-out in assay [5]: Interleukin-8 (IL8), CXCL8 (gene 3576)
In words: BSK_MyoF_IL8: BioMAP Diversity Plus: MyoF Assay for Interleukin-8 (IL8) Biomarker Activity (AID 2284261). As to conditions: primary human lung fibroblasts. An outline of the steps: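 IL-8 quantified by ELISA after 24 h compound exposure of primary human lung fibroblasts. SRB staining of parallel cultures flagged cytotoxicity; DMSO served as baseline.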

Read-out in the next assay: CD90, THY1 (gene 7070)
In words: BSK_BF4T_CD90: BioMAP Diversity Plus: BF4T Assay for CD90 Biomarker Activity (AID 2284262). As to conditions: primary human bronchial epithelial cells with fibroblasts. An outline of the steps: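 Co-culture of human bronchial epithelial cells and dermal fibroblasts, 24 h compound exposure. Cell-surface CD90 measured by ELISA relative to DMSO; parallel SRB total-protein staining for cytotoxicity.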

Read-out in assay [6]: Interleukin-8 (IL8), CXCL8 (gene 3576)
In words: BSK_BF4T_IL8: BioMAP Diversity Plus: BF4T Assay for Interleukin-8 (IL8) Biomarker Activity (AID 2284263). The conditions noted are these: primary human bronchial epithelial cells with fibroblasts. An outline of the steps:
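Human bronchial epithelial cells with dermal fibroblasts co-culture; IL-8 measured by ELISA 24 hours after dosing, fitted vs DMSO. Cytotoxicity tracked in parallel cultures by SRB total-protein staining.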

Read-out in assay [7]: Plasminogen activator inhibitor-1 (PAI1), SERPINE1 (gene 5054)
Kind of assay: BSK_MyoF_PAI1: BioMAP Diversity Plus: MyoF Assay for Plasminogen activator inhibitor-1 (PAI1) Biomarker Activity (AID 2284256).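 Also: PAI-1 protein level measured by ELISA in fibroblast cultures; PAI-1 read 24 h after compound addition.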 The conditions noted are these: primary human lung fibroblasts. Summed up:
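Human lung fibroblasts (MyoF system) were exposed to test chemicals for 24 h, then PAI-1 was quantified by ELISA. Activity was fitted in the positive (signal-gain) direction relative to DMSO vehicle as baseline.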

Read-out in assay [8]: Interleukin-1 alpha (IL1a), IL1A (gene 3552)
In words: BSK_BF4T_IL1a: BioMAP Diversity Plus: BF4T Assay for Interleukin-1 alpha (IL1a) Biomarker Activity (AID 2284264). The conditions noted are these: primary human bronchial epithelial cells with fibroblasts. An outline of the steps:
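Human bronchial epithelial cells co-cultured with dermal fibroblasts, dosed and read at 24 h. Secreted/surface IL-1α quantified by ELISA; gain-of-signal fitted relative to DMSO baseline. Parallel SRB total-protein staining tracked cytotoxicity.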

Broadly, the AC50 is the concentration at which the activity in the assay is half-maximal.

Values joined by “and” are separate entries in the source; they are usually repeats but may differ in a detail not shown here. Equal values may be shown once. More than one record can exist for a structure, and the calls need not agree. Active and inactive are the calls of the source. The calls were made as follows: active = hit-call score of the fitted dose curve at least 0.9, where 1 is the maximum; inactive = score below 0.9.

Turning to `C=CC(F)(F)C(F)(F)C(F)(F)C(F)(F)C(F)(F)C(F)(F)C(F)(F)C(F)(F)F`, the outcome in assay [1] is “inactive”; with CD69, CD69 (gene 969) it was “inactive”; in assay [2] it was “inactive”; in assay [3], “inactive”; in [4] it was “inactive”; in [5], “inactive”. For the same molecule, the outcome is “inactive” with CD90, THY1 (gene 7070) and “inactive” in [6].
As to `FC(F)(F)C(F)(F)C(F)(F)CI`, the outcome was “inactive” in [7]; “inactive” with CD69, CD69 (gene 969); “inactive” in [2]; “inactive” in [3]; “inactive” in assay [4]; “inactive” in [5]. In addition, the outcome is “inactive” in the assay with CD90, THY1 (gene 7070) and “inactive” in assay [6].
`CC(C)(C)C(=O)CC(=O)C(F)(F)C(F)(F)C(F)(F)F`: the outcome in [7] was “inactive”; with CD69, CD69 (gene 969), “inactive”; in assay [2] it was “inactive”; in assay [3], “inactive”; in assay [4] it was “inactive”; in assay [5] it was “inactive”. The outcome is “inactive” with CD90, THY1 (gene 7070) and “inactive” in [6]. The concentration at half-maximal activity (AC50) in assay [3] was 49.9 µM (active).
For the molecule `C=C(C)C(=O)OCCC(F)(F)C(F)(F)C(F)(F)C(F)(F)C(F)(C(F)(F)F)C(F)(F)F`, the outcome in [1] is “inactive”; with CD69, CD69 (gene 969) it was “inactive”; in assay [2], “inactive”; in assay [3], “inactive”; in [4], “inactive”; in assay [5], “inactive”. For the same molecule, the outcome is “inactive” with CD90, THY1 (gene 7070) and “inactive” in assay [6].
Take `FC(F)(F)C(F)(F)CNCC(F)(F)C(F)(F)F`: the outcome in [1] was “inactive”; in assay [7] it was “inactive”; in the assay with CD69, CD69 (gene 969) it was “inactive”; in assay [2] it was “inactive”; in assay [3], “inactive”; in assay [4], “inactive”. The outcome in [5] is “inactive”; with CD90, THY1 (gene 7070), “inactive”; in assay [6], “inactive”.
Regarding `FC(F)(F)C(F)(F)C(F)(F)C(F)(F)C(F)(F)C(F)(F)C(F)(F)C(F)(F)F`, the outcome in [1] was “inactive”; with CD69, CD69 (gene 969), “inactive”; in [2], “inactive”; in assay [3] it was “inactive”; in [4], “inactive”; in assay [5], “inactive”. The outcome in the assay with CD90, THY1 (gene 7070) was “inactive”; in assay [6], “inactive”.
Turning to `FC1CC(F)(F)C(F)(F)C1(F)F` (stereo not given), the outcome in assay [1] was “inactive”; in assay [7], “inactive”; in the assay with CD69, CD69 (gene 969), “inactive”; in assay [2] it was “inactive”; in assay [3], “inactive”; in assay [4], “inactive”. The outcome in assay [5] was “inactive”; with CD90, THY1 (gene 7070), “inactive”; in assay [6], “inactive”.
As to `O=S(=O)(O)C(F)(F)C(F)(F)C(F)(F)C(F)(F)C(F)(F)C(F)(F)C(F)(F)F`, the outcome was “inactive” in assay [1]; “inactive” with CD69, CD69 (gene 969); “inactive” in [2]; “inactive” in [3]; “inactive” in [4]; “inactive” in [5]. Further, the outcome with CD90, THY1 (gene 7070) is “inactive”; in assay [6] it was “inactive”; in assay [8] it was “inactive”. Besides, the AC50 in assay [6] was 10.4 µM (active).
In the case of `O=C(Cl)C(F)(F)C(F)(F)C(F)(F)C(F)(F)C(F)(F)C(F)(F)C(F)(F)C(F)(F)F`, the AC50 was 23 µM (active) in assay [1]; 55.1 µM (active) and 33.8 µM (active) and 45.9 µM (active) with CD69, CD69 (gene 969); 41.7 µM (active) and 39.5 µM (active) and 45.8 µM (active) in [2]; 45.5 µM (active) in assay [3]. The outcome in assay [1] was “inactive”; in [3] it was “inactive”; in assay [4], “inactive”; in assay [5], “inactive”; in the assay with CD90, THY1 (gene 7070), “inactive”; in assay [6], “inactive”.
In the case of `CCCCCCCCC(F)(F)C(F)(F)C(F)(F)C(F)(F)C(F)(F)C(F)(F)F`, the outcome in assay [7] is “inactive”; with CD69, CD69 (gene 969) it was “inactive”; in assay [2] it was “inactive”; in assay [3] it was “inactive”; in assay [4], “inactive”; in assay [5], “inactive”. Further, the outcome was “inactive” in the assay with CD90, THY1 (gene 7070) and “inactive” in assay [6].
Take `Cc1ccc(S(=O)(=O)OCC(F)(F)C(F)(F)C(F)(F)C(F)(F)C(F)(F)C(F)F)cc1`: the outcome in [7] is “inactive”; in the assay with CD69, CD69 (gene 969) it was “inactive”; in assay [2], “inactive”; in [3] it was “inactive”; in assay [4], “inactive”; in assay [5] it was “inactive”. For the same molecule, the outcome is “inactive” with CD90, THY1 (gene 7070) and “inactive” in [6]. Further, the AC50 in assay [3] was 7.88 µM (active).
On to `OCC(F)(F)C(F)(F)C(F)(F)C(F)(F)C(F)(F)C(F)F`, for which the outcome in assay [7] is “inactive”; with CD69, CD69 (gene 969), “inactive”; in assay [2], “inactive”; in assay [3], “inactive”; in [4] it was “inactive”; in assay [5] it was “inactive”. The outcome is “inactive” in the assay with CD90, THY1 (gene 7070) and “inactive” in assay [6].
Turning to `FC(F)(I)C(F)(F)C(F)(F)C(F)(F)I`, the outcome was “inactive” in [1]; “inactive” with CD69, CD69 (gene 969); “inactive” in assay [2]; “inactive” in the assay with CD90, THY1 (gene 7070). In addition, the AC50 with CD69, CD69 (gene 969) is 10.1 µM (active); in assay [2], 57.1 µM (active) and 50.6 µM (active); in assay [3], 38 µM (active) and 42.1 µM (active) and 42.5 µM (active); in assay [4], 45.7 µM (active) and 47.8 µM (active) and 51.6 µM (active); in [5] it was 57.5 µM (active) and 48 µM (active) and 48.5 µM (active); in assay [6], 45.6 µM (active) and 51 µM (active) and 55.6 µM (active). Further, in assay [8], the AC50 is 55.2 µM (active) and 45.6 µM (active) and 47.3 µM (active).

The values are drawn from PubChem BioAssay (EPA / NIEHS).
